Screening results deposited in PubChem by The Scripps Research Institute Molecular Screening Center.
Sampled rows, rich in hits. Any-hit rate of the full collection: about 3.5%.
TEAD-YAP block – TEAD-YAP interaction inhibition. actives 1.4% (n = 640,000). HEK-TIYL cells, TEAD-Gal4/YAP UAS-luciferase luminescence. inhibition, % at 9.12 µM; in the data active means inhibition above about 32%;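 further: 0% = median of test compound wells and 100% = reference inhibitor wells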
MITF inh – human MITF inhibition, primary screen; O75030; AlphaScreen MITF homodimerization, bead proximity signal; inhibition, % at 2.6 µM; actives 0.91% (n = 650,000); AID 1259374; in the data active means inhibition above about 50%;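 further: 0% = vehicle wells with protein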
FBW7 act – human FBW7 E3 ligase activation, primary screen; Q969H0; AlphaScreen FBW7–phospho-cyclin E peptide binding, activator screen; normalized activity (activation), % at 26.1 µM; actives 0.13% (n = 650,000); AID 1259310; in the data active means normalized activity above about 1.9%;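 further: purified mutant Fbw7 with reduced substrate affinity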
GPR151 ag – human GPR151 activation | actives 1% (n = 650,000) | PathHunter beta-arrestin GPR151 cells, luminescence | activation, % at 11.2 µM | Q8TDV0; in the data active means activation above about 4.9%;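 further: 0% = median of compound wells and 100% = cells with positive control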
Target sequence (Q8TDV0 whole entry, looked up): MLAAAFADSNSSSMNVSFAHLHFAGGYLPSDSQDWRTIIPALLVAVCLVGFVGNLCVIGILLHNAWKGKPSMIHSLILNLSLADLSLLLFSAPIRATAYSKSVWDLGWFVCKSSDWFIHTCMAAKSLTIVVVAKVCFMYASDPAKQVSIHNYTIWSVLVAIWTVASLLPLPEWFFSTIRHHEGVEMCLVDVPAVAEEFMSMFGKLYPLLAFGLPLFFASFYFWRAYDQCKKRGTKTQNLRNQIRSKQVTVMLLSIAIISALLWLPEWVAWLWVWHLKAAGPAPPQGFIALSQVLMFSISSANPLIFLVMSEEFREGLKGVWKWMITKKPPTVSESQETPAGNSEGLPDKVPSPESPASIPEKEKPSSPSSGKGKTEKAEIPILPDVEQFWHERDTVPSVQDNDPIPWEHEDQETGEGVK
GPR151 confirm – confirmation of human GPR151 activators; shares compounds with GPR151 ag; GPR151 PathHunter beta-arrestin cells, luminescence, 90 min; % of EA-reagent control over plate median; activation, % at 11.2 µM; 6,700 tested, under 10 active; AID 1508609;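 active means mean percent activation across replicates above the confirmation screen cutoff of 4.91%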
GPR119 ag – activates human GPR119 in a GPR151 counter-screen; shares compounds with GPR151 ag; activation, % at 11.2 µM; GPR119 PathHunter beta-arrestin cells, luminescence, 90 min; 0 = compound-well median, 100 = enzyme-acceptor control; actives 0.3% (n = 6,700);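 active means mean percent activation in the counterscreen above 29.09%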;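 further: counterscreen on off-target GPR119 to flag nonselective hits from the GPR151 activator screen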
An asterisk follows results filed as active; x = no result given.

SMILES | TEAD-YAP block | MITF inh | FBW7 act | GPR151 ag | GPR151 confirm | GPR119 ag
O=C(Nc1ccc(Cl)c(-c2nc3cc(Cl)ccc3o2)c1)c1ccc([N+](=O)[O-])o1 | 11 | 13 | 0 | 7.0* | 1 | 9
O=[N+]([O-])c1c(Oc2ccc(Cl)cc2)ccc2nsnc12 | -5 | 12 | 0 | 5.3* | 0 | -7
CNC(=O)c1ncccc1Nc1cc(Nc2ccc3c(c2)NC(=O)C3)ncc1C(F)(F)F | -8 | 8 | 0 | -1 | x | x
CCc1ccc(-c2cc(C(=O)N3CCN(C/C=C/c4ccccc4)CC3)c3ccccc3n2)cc1 | 47* | 2 | 0 | 5.3* | 1 | 11
Cc1cc(CN(C)C(=O)CC2(c3cccc(F)c3)CC(=O)N(Cc3cccnc3)C2=O)n[nH]1 (stereo not given) | 0 | 13 | 0 | 12* | 0 | 7
CCCCCCNC(=O)c1c[nH]c2ccc(S(=O)(=O)N(CC)c3ccccc3)cc2c1=O | -4 | -2 | 0 | -1 | x | x
O=C(NCc1ccccc1)c1ccc2cnc(Nc3ccc(-n4cnc(N5CCOCC5)n4)cc3)nc2c1 | -2 | 47 | 0 | 1 | x | x
COc1ccccc1Cn1c(=S)[nH]c2cc(C(=O)N3CCC(C(N)=O)(N4CCCCC4)CC3)ccc2c1=O | 11 | 7 | 0 | 5.8* | 2 | 10
O=Nc1onc(-c2ccc([N+](=O)[O-])cc2)c1NO | 10 | -12 | 0 | 1 | x | x
CC(=O)N1CCC(N(C(=O)Nc2c(F)cccc2F)C(C)C)CC1 | -4 | 5 | 0 | 9.1* | -1 | 0
CSC1=NSC2=NC(=O)/C(=C\c3ccc([N+](=O)[O-])cc3)C(=N)N12 | -43 | 5 | 0 | 11* | 2 | 1
Nc1nccc(-c2ccc3nc(C4COc5ccc(C(=O)NCc6ccccc6)cc5C4)[nH]c3c2)n1 (stereo not given) | -5 | 4 | 0 | -2 | x | x
NC(=O)c1ccc(-c2ncc(C(=O)NCc3cccc(C(F)(F)F)c3)s2)cc1 | 4 | 1 | 0 | -1 | x | x
COc1ccc(CN2CCN(S(=O)(=O)c3ccccc3[N+](=O)[O-])CC2)c(OC)c1 | 2 | 39 | 0 | 3 | x | x
COC(=O)CSC1=C(C#N)C(c2ccccc2)C(C(=O)Nc2ccccc2)=C(C)N1 (stereo not given) | -8 | -5 | 0 | 5.7* | -1 | -4
COc1ccc(NC(=O)C(c2ccc(C)cc2)N2CCOCC2)cc1 (stereo not given) | -9 | 7 | 0 | 0 | x | x
O=C(Oc1ccc(I)cc1)c1ccc([N+](=O)[O-])cc1 | 1 | 9 | 0 | 6.1* | -1 | -5
CCOC(=O)c1c(NC(=O)CSc2nnc3ccccn23)sc2c1CCCC2 | -2 | 11 | 0 | 6.8* | 1 | 6
C=CCN1C(=O)/C(=C/c2ccc(OCC(=O)O)cc2)S/C1=N/c1nccs1 | -1 | 6 | 0 | 7.0* | 2 | 4
COc1ccc(CN[C@H]2C[C@H]3C(=O)N[C@H](CC(C)C)C(=O)N3C2)cc1 | -5 | 6 | 0 | 5.1* | 0 | 10
CCSC1=C(C#N)C(c2ccccc2Cl)C(C(=O)Nc2ccccc2C)=C(C)N1 (stereo not given) | -4 | 5 | 0 | 0 | x | x
CC(C(=O)c1cccc(Cl)c1)n1cnc(-c2ccccc2)cc1=O (stereo not given) | -8 | -10 | 0 | 1 | x | x
Cc1cc(NC(=O)c2ccc(C)s2)n(-c2nc3ccccc3[nH]2)n1 | 0 | 3 | 0 | 5.3* | 0 | 2
CCOc1ccc2ccccc2c1C(=O)NCc1ccccn1 | -8 | 15 | 0 | 21* | 0 | 2
CCc1c(C)c(C#N)c2nc3ccccc3n2c1N1CCN(c2nc(C)cc(C)n2)CC1 | 9 | 10 | 0 | 0 | x | x
SMILES | TEAD-YAP block | MITF inh | FBW7 act | GPR151 ag | GPR151 confirm | GPR119 ag
c1ccc(N2CCN(c3nc4ccccc4c4nc(-c5cccnc5)nn34)CC2)cc1 | -3 | 5 | 0 | -2 | x | x
Cc1ccc(/C=C2\SC(N3CCOCC3)=NC2=O)cc1 | -18 | 15 | 0 | -1 | x | x
CCOc1cc(C=O)ccc1OCCOCCOc1ccc(C)cc1 | 8 | 19 | 0 | -1 | x | x
Cc1ccc(N2C(=O)c3ccncc3C2=O)cc1 | 2 | -8 | 0 | 1 | x | x
COC(=O)c1sccc1NC(=O)Cc1ccccc1[N+](=O)[O-] | 0 | 3 | 0 | -1 | x | x
CCc1cccc(CC)c1NC(=O)c1cc(S(=O)(=O)N2CCN(c3ccc(OC)cc3)CC2)ccc1F | 1 | -4 | 0 | -2 | x | x
COC(=O)c1cc(Nc2ccccc2OC)c2cc(Cl)ccc2n1 | 28 | -2 | 0 | 2 | x | x
Cc1nc(N2CCC(C(=O)O)CC2)c2oc3ccccc3c2n1 | -4 | 8 | 0 | -1 | x | x
COc1ccc(-c2nnc3sc(NC(=O)c4ccccc4C)nn23)cc1 | -2 | -5 | 0 | 2 | x | x
COc1ccc(-c2nc(N)c3ncn(-c4ccccc4)c3n2)cc1 | 1 | -6 | 0 | -1 | x | x
COc1ccc(C(=O)N2CCC(N3CCC(C)CC3)CC2)cc1 | 7 | 28 | 0 | 6.5* | 1 | -1
Cc1ccc(-c2cc3nc(-c4cccs4)cc(C(F)(F)F)n3n2)cc1 | 0 | -5 | 0 | 2 | x | x
CCOC(=O)c1nc(Nc2ccc(OC(C)C)cc2)c2ccccc2n1 | 5 | 7 | 0 | 8.8* | 2 | 6
Cc1cc(C)c(NC(=O)CN2C(=O)CCSc3ccccc32)c(C)c1 | 11 | 4 | 0 | 0 | x | x
O=C(NCc1cccs1)NC1CC(=O)N(c2cccc(F)c2)C1 (stereo not given) | 11 | -3 | 0 | 5.0* | 1 | 6
CCOc1ccccc1NC(=O)c1c(NC(=O)c2ccc(C)cc2)sc2c1CCC2 | 8 | -6 | 0 | 0 | x | x
COc1ccc(OC)c(NC(=O)CSc2nnc(-c3ccccc3)n2-n2cccc2)c1 | 6 | 14 | 0 | -1 | x | x
Cc1cc(-c2cnc(C)nc2C2CCCNC2)on1 (stereo not given) | -1 | -13 | 0 | 2 | x | x
CC(=O)Nc1cnn(-c2ccc(C(=O)NC(c3ccncc3)c3ccccc3C)cc2)c1 (stereo not given) | -7 | -4 | 0 | 5.4* | 0 | 1
COc1ccc(C(=O)NCc2n[nH]c(=S)n2-c2cccc(C(F)(F)F)c2)cc1OC | -3 | -2 | 0 | -1 | x | x
CC12C=CC(CO)(O1)C1C(=O)N(c3ccc([N+](=O)[O-])cc3)C(=O)C12 (stereo not given) | -11 | -3 | 0 | 0 | x | x
COc1cc(-c2nc3sc4c(c3c(=O)[nH]2)CCCC4)ccc1OCCOc1ccc(C)c(C)c1 | 0 | 4 | 0 | 5.7* | -1 | -1
N#Cc1cc2cc3c(cc2nc1SCC(=O)Nc1ccc(F)cc1)OCO3 | -4 | 3 | 0 | 2 | x | x
CCOc1ccc(Nc2n[nH]c(=S)n2-c2ccc(OCC)cc2)cc1 | 4 | 0 | 0 | 6.3* | 1 | 5
N#Cc1cc([N+](=O)[O-])ccc1NC(=O)COC(=O)CC1CCCC1 | 1 | -1 | 0 | 5.0* | -1 | -5
